Test results as given in the supplement of paper PMC11732987, “Enantioselective OTUD7B fragment discovery through chemoproteomics screening and high-throughput optimisation” (Communications Chemistry, 2025).
Values without a mark were called inactive.

compound: ClCC(=O)N1CCC(CC#N)C1; experiment: log2 ratio of Biotin-Ahx-Ub-VS probe labelling (compound/DMSO); higher = less target engagement, active = hit call of the paper (q ≤ 0.05, log2 ratio ≤ -1); settings: compound concentration: 50uM; treatment time: 3 h
Protocol: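 Round 2 competitive ABPP in HEK293T lysate. Purified HTC-D2B compounds were tested at 50 and 200 µM for 3 h, followed by Biotin-Ahx-Ub-VS enrichment and diaPASEF LC-MS/MS. Values are the average log2 ratio (compound/DMSO) from an unpaired t-test (n=3 treated, n=26 DMSO).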

Chain of UniProt P51665 (P51665 whole entry): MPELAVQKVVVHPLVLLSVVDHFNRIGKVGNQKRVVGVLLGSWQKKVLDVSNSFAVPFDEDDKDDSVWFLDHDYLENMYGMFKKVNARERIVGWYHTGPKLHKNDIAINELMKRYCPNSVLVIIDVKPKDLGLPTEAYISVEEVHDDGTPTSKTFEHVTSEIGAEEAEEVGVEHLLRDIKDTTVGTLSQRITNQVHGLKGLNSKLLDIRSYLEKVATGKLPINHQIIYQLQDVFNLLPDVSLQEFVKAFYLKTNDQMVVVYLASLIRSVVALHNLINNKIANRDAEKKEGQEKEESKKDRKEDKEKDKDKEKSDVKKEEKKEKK
Chain of UniProt P15374 (P15374 whole entry): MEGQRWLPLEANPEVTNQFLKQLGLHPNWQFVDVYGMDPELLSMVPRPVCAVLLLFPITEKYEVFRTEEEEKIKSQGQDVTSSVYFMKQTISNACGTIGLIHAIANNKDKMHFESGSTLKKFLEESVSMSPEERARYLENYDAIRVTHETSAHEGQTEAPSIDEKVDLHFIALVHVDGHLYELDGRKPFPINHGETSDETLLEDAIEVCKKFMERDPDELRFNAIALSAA
Chain of UniProt P54578 (P54578 whole entry): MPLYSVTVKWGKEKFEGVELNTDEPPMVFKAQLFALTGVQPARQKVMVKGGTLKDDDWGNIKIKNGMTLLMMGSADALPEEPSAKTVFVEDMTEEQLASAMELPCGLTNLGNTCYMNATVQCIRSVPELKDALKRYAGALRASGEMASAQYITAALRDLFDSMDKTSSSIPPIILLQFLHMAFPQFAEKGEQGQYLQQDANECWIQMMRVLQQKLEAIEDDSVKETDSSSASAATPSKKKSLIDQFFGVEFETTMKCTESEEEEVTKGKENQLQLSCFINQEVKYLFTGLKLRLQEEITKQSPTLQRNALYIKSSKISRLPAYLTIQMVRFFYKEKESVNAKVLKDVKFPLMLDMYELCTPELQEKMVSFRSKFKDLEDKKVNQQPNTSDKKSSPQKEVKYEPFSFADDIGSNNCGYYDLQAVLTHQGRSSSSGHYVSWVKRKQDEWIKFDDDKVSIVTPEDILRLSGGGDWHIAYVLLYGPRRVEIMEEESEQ
Chain of UniProt P54252 (P54252 whole entry): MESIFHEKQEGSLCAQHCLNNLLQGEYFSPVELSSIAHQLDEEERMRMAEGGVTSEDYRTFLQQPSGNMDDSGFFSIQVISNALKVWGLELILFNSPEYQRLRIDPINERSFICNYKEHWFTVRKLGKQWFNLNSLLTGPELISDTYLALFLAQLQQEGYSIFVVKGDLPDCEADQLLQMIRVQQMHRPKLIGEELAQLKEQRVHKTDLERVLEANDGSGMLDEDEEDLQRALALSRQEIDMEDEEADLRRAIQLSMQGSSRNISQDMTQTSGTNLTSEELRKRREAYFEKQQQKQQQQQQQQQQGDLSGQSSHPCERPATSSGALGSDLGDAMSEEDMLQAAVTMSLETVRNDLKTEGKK
Chain of UniProt O75317 (O75317 whole entry): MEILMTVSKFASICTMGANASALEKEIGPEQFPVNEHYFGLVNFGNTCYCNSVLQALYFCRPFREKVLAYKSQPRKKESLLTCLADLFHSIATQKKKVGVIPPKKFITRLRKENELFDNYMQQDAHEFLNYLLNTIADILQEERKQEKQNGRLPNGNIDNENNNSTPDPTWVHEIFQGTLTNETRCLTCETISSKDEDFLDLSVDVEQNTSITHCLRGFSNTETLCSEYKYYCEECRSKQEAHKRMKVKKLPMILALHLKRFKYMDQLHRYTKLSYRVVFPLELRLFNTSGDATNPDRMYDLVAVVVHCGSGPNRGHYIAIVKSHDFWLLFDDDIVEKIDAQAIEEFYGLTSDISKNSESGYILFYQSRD
Chain of UniProt Q8TE49 (Q8TE49 whole entry): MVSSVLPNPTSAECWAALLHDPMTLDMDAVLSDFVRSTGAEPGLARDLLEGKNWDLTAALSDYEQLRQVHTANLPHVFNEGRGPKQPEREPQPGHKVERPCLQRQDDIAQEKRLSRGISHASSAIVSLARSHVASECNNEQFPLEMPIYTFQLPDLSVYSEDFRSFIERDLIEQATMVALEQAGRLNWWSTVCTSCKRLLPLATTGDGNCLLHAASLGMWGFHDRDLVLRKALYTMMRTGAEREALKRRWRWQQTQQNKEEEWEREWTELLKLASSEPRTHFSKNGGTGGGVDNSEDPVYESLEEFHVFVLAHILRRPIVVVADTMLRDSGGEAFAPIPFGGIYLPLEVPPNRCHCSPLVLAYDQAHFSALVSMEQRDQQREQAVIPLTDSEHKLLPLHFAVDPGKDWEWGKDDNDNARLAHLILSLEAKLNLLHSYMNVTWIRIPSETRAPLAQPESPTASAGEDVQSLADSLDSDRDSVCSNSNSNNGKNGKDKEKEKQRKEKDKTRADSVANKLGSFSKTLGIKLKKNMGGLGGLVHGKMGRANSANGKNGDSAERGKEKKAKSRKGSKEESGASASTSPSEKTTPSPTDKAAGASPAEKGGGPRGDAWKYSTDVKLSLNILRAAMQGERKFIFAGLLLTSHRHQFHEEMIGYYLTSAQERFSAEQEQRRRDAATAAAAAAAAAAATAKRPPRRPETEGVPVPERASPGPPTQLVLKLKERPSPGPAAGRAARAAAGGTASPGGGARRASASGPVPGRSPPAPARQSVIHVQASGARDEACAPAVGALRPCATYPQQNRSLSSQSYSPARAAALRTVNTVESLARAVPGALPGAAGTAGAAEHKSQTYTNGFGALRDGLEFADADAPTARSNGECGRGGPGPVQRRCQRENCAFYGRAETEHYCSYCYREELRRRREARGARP
Chain of UniProt Q9Y5K5 (Q9Y5K5 whole entry): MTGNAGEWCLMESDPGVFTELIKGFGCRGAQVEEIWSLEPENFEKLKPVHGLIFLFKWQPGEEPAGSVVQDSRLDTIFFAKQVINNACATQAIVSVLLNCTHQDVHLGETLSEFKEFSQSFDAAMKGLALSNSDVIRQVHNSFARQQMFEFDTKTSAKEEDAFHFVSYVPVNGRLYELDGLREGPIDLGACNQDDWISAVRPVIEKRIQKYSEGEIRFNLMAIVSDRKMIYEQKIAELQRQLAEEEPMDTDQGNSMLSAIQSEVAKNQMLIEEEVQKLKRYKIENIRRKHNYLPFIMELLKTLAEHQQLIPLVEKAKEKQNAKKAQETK
Chain of UniProt O00303 (O00303 whole entry): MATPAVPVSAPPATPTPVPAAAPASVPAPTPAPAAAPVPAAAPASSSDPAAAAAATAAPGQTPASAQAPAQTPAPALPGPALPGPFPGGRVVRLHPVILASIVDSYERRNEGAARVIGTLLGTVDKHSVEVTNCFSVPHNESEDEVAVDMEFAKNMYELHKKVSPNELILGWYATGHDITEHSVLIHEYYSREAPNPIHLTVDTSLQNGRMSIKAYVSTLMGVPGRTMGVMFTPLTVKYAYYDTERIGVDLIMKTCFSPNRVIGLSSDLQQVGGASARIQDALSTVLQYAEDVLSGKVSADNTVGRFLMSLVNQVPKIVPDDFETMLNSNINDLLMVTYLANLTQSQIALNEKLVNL
Chain of UniProt Q14694 (Q14694 whole entry): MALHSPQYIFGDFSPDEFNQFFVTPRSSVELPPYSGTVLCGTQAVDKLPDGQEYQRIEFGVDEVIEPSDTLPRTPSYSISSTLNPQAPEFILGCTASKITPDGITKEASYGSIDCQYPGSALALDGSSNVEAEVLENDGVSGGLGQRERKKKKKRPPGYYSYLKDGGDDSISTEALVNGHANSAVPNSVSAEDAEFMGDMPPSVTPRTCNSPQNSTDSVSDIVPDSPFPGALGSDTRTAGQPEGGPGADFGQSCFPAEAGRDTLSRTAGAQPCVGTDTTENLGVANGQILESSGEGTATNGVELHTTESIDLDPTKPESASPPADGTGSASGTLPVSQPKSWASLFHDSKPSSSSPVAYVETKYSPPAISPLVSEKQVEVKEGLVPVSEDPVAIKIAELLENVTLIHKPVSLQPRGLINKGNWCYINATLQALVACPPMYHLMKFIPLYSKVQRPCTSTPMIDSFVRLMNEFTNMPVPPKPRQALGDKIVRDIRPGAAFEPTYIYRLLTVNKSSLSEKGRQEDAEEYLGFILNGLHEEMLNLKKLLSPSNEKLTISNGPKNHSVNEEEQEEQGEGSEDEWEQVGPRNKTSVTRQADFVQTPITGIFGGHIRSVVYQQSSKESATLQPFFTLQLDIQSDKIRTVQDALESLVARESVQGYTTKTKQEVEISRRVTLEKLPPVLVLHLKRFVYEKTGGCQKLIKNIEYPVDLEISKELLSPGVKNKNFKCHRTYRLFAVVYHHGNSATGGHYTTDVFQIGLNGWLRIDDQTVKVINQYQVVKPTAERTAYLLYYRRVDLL

Target	log2 ratio of Biotin-Ahx-Ub-VS probe labelling
EIF3F (UniProt O00303)	-0.172
UCHL3 (UniProt P15374)	-0.263
USP12 (UniProt O75317)	-0.0667
USP14 (UniProt P54578)	-0.25
USP10 (UniProt Q14694)	-0.155
PSMD7 (UniProt P51665)	0.408
UCHL5 (UniProt Q9Y5K5)	-0.227
ATXN3 (UniProt P54252)	-0.387
UniProt Q8TE49	-0.317

same assay, conditions: compound concentration: 200uM; treatment time: 3 h

Target	log2 ratio of Biotin-Ahx-Ub-VS probe labelling
EIF3F (UniProt O00303)	0.14
UCHL3 (UniProt P15374)	-0.193
USP12 (UniProt O75317)	-0.647
USP14 (UniProt P54578)	0.0716
USP10 (UniProt Q14694)	-0.0316
PSMD7 (UniProt P51665)	0.631
UCHL5 (UniProt Q9Y5K5)	-0.17
ATXN3 (UniProt P54252)	-0.524
UniProt Q8TE49	-0.54
